For some assays here: Entries with a potency or affinity are not part of this list.
Legend:
Set-up in all cases: scale not given: direction of the effect not stated beside the values
[1] = target: Protein translocase subunit SecA (Escherichia coli (strain K12)) (UniProt P10408); experiment: Assay to Identify E. coli SecA ATPase Inhibitors; type: functional; settings: 30 µM
[2] = target: T1, Ubiquitin-activating enzyme e1, putative (Leishmania donovani (strain BPK282A1)) (UniProt E9BSI1); experiment: Leishmania donovani Ubiquitin Activating Enzyme (LdE1); type: functional; settings: 30 µM
T1 sequence (whole entry): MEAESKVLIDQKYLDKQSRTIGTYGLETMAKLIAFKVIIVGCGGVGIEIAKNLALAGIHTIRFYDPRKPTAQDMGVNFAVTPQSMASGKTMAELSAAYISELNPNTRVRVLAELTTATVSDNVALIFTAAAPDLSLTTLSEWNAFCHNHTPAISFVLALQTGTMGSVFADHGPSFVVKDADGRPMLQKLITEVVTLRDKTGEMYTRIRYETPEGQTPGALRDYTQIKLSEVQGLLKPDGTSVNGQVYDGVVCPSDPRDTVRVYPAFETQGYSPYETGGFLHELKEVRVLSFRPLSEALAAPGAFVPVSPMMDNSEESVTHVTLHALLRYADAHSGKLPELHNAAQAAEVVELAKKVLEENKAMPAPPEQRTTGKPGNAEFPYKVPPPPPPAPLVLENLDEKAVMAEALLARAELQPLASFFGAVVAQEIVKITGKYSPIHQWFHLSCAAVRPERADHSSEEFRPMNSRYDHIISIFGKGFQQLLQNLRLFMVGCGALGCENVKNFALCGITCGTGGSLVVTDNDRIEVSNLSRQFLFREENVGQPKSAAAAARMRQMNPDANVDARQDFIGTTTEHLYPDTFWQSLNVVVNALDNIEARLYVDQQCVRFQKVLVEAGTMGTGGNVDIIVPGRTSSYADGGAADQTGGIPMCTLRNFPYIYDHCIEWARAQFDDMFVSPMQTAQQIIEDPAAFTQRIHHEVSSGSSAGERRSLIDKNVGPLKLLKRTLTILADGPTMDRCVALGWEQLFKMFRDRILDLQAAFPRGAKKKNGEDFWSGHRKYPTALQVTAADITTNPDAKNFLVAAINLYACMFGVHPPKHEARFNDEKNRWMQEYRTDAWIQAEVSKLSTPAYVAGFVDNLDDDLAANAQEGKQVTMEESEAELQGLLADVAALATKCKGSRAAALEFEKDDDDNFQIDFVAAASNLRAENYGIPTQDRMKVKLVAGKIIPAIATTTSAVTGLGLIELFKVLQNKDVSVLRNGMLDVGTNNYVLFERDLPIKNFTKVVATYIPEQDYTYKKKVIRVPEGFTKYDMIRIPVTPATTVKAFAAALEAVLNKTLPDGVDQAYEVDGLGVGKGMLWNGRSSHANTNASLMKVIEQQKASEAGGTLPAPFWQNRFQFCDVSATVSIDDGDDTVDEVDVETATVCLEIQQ

[3] = target: AMP-activated protein kinase, AMPK (Homo sapiens) (UniProt P54646+O43741+P54619+Q9UGJ0+Q9Y478+Q13131+Q9UGI9); experiment: AMP-dependent Kinase enzyme assay. An in vitro enzyme assay that detects ADP turnover that is directly proportional to AMPK activity. This uses naive AMPK that is activated during the assay with MK-8722; type: functional; settings: 30 µM
[4] = target: Sialic acid-binding Ig-like lectin 9 (Homo sapiens) (UniProt Q9Y336); experiment: Hs-Siglec9 ALPHAscreen SOP 20170721; settings: 10 µM
Trypanosoma cruzi = experiment: Trypanosoma cruzi phosphomannomutase and mannose-1-phosphate guanylyltransferase assay; type: functional; settings: 10 µM
[5] = target: T2, Arginase-2, mitochondrial (Homo sapiens) (UniProt P78540); experiment: in vitro enzyme assay to detect the production of urea directly proportional to the activity of Arginase II; type: functional; settings: 33.3 µM; further: in the data most compounds retested in dose-response had high values
T2 sequence (whole entry): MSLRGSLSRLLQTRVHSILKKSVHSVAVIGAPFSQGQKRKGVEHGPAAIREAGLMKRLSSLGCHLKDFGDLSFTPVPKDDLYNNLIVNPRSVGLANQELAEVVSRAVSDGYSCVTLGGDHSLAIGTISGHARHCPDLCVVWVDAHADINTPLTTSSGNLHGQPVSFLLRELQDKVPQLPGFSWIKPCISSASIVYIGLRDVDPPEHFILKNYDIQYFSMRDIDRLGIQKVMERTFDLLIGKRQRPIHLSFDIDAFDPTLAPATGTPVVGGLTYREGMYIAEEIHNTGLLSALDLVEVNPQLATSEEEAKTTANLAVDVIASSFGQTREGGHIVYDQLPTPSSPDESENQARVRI

[6] = target: T3, Proteasome subunit beta (Trypanosoma cruzi) (UniProt O96673); experiment: Trypanosoma cruzi proteasome chymotrypsin-like activity (TcProtChymo) assay.; further: in the data most compounds retested in dose-response had high values; type: functional; settings: 9.37 µM
T3 sequence (whole entry): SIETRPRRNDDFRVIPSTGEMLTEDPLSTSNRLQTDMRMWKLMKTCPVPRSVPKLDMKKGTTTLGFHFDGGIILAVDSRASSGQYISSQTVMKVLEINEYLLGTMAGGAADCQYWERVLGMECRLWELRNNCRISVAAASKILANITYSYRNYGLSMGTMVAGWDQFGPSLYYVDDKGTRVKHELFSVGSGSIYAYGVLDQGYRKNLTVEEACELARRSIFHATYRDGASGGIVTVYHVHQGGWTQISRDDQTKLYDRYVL

Homo sapiens = species on record: Homo sapiens; experiment: To identify inhibition of the IFN signalling (Jak-Stat) pathway via expression of an eGFP reporter gene under the control of an IFN-stimulated response element (ISRE) containing MxA promoter.; type: functional; settings: 30 µM
[7] = target: T4, Tyrosyl-tRNA synthetase, putative (Trypanosoma cruzi (strain CL Brener)) (UniProt Q4DSP6); experiment: Trypanosoma cruzi tyrosyl tRNA synthetase (TcYRS) _High Tyrosine SOP; type: functional; settings: 30 µM; further: in the data most compounds retested in dose-response had high values
T4 sequence (whole entry): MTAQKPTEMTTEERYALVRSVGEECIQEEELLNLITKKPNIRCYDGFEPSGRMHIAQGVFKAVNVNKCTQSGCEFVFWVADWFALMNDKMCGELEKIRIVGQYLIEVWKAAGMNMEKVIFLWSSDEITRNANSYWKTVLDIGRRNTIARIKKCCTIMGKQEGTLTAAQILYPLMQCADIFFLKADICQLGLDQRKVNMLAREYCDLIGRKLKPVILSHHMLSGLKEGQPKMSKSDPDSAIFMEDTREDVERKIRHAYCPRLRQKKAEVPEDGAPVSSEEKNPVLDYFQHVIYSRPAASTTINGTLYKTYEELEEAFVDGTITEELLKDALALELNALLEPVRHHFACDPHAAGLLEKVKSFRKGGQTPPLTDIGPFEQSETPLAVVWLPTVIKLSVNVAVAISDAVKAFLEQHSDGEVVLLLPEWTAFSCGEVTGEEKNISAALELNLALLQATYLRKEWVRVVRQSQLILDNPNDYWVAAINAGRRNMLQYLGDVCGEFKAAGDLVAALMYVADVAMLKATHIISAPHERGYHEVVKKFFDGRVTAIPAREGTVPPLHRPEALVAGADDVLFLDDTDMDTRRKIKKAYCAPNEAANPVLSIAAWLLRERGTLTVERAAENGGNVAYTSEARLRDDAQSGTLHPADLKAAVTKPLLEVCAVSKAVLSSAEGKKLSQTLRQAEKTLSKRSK

[8] = target: T4, Tyrosyl-tRNA synthetase, putative (Trypanosoma cruzi (strain CL Brener)); experiment: Trypanosoma cruzi tyrosyl tRNA synthetase (TcYRS) SOP; type: functional; settings: 30 µM
[9] = target: Chromo domain-containing protein 1 (Saccharomyces cerevisiae (strain ATCC 204508 / S288c) (Baker's yeast)) (UniProt P32657); experiment: ScCHD-1 Enzyme Inhibition Assay; type: functional; settings: 30 µM; further: in the data most compounds retested in dose-response had high values
Chain of Chromo domain-containing protein 1 (Saccharomyces cerevisiae (strain ATCC 204508 / S288c) (Baker's yeast)) (P32657 whole entry, the tested form may be a part): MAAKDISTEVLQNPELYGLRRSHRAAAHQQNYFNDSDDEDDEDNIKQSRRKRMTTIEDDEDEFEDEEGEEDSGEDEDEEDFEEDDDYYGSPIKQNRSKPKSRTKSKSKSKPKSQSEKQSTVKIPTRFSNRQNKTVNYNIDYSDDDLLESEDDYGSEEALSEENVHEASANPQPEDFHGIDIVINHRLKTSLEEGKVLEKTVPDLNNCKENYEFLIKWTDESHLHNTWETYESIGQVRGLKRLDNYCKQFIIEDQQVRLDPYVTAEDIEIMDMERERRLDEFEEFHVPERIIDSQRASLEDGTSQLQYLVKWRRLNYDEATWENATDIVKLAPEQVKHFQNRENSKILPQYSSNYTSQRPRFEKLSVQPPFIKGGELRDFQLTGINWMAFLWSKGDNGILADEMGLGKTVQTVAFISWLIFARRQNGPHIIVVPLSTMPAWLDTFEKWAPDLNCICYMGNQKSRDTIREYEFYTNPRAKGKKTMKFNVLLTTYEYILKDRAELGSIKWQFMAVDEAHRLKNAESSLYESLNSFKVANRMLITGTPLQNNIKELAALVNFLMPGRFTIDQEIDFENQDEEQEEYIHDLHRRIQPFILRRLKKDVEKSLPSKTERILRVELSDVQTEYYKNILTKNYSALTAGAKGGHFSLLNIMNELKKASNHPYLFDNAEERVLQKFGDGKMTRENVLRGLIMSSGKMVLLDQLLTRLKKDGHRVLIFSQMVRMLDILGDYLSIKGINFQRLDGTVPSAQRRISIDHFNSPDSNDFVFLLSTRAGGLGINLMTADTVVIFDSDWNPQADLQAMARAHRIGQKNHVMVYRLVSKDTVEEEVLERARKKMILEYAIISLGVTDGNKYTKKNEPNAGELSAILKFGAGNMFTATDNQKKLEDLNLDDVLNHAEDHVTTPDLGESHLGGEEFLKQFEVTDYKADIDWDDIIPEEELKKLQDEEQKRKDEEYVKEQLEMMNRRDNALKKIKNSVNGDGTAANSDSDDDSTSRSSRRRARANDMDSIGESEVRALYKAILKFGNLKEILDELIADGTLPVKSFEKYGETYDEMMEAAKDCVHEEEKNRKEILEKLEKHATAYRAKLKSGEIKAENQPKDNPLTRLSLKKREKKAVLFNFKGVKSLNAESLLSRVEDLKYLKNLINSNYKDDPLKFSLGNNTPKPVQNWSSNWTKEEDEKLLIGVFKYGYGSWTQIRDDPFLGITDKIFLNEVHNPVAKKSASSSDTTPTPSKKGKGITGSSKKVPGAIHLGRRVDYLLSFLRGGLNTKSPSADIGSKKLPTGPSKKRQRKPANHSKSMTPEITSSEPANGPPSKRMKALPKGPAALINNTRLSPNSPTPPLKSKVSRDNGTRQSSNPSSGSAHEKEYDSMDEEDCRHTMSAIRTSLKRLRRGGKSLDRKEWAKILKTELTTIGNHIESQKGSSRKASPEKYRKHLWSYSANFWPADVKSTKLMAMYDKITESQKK

Chain of Sialic acid-binding Ig-like lectin 9 (Homo sapiens) (Q9Y336 whole entry): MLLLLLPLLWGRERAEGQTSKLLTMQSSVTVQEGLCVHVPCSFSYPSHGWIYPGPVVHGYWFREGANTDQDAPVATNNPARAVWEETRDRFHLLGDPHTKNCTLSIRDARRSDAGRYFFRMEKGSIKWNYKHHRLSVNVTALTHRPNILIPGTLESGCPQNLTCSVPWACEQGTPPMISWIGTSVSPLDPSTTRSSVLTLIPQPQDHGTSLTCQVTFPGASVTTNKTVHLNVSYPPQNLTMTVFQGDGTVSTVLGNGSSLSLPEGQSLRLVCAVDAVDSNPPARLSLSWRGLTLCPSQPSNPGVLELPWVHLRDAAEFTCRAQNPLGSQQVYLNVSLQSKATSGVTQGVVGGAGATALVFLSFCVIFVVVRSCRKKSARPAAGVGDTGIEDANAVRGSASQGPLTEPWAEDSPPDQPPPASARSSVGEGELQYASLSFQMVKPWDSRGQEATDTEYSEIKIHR
Chain of Protein translocase subunit SecA (Escherichia coli (strain K12)) (P10408 whole entry): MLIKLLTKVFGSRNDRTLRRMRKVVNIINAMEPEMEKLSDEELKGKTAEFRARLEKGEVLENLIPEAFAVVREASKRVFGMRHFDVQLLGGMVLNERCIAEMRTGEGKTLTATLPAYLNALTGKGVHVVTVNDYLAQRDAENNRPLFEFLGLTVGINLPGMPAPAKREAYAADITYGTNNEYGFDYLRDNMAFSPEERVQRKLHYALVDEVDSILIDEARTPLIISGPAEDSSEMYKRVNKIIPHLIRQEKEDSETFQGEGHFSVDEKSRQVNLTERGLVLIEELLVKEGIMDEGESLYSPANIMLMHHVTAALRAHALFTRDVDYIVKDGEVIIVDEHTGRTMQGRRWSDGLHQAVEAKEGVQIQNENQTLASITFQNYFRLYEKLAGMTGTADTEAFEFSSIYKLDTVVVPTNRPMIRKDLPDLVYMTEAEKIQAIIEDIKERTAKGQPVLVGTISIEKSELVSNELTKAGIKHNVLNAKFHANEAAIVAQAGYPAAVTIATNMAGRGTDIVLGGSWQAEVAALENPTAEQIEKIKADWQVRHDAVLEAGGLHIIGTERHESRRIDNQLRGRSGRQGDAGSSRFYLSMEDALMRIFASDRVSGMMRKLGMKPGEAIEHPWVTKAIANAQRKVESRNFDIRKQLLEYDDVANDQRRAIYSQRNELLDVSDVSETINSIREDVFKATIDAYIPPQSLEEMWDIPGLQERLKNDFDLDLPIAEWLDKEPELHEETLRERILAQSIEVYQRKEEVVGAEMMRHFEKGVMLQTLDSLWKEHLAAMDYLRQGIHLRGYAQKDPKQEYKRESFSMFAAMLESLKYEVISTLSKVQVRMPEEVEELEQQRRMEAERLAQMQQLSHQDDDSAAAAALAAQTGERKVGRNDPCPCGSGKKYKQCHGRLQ

| Structure (SMILES) | Percent Effect [1] | Percent Effect [2] | Percent Effect [3] | Percent Effect [4] | Percent Effect (Trypanosoma cruzi) | Percent Effect [5] | Percent Effect [6] | Percent Effect (Homo sapiens) | Percent Effect [7] | Percent Effect [8] | Percent Effect [9] |
| --- | --- | --- | --- | --- | --- | --- | --- | --- | --- | --- | --- |
| CCc1nnsc1C(=O)N1CCCN(Cc2cnn(C)c2)CC1 | -0.656% | -2.6% | -0.0421% | -5.43% | 7.74% | -0.21% | -1.05% | -10.1% | 0.952% | 2.35% | -0.342% |
| O=C(C[C@@H]1COC[C@H]2CN(Cc3ccc(F)cc3)C[C@@H]12)N1CCCCO1 | -4.42% | 6.67% | 4.91% | 6.17% | -2.36% | -0.176% | 16.1% | 19% | 2.12% | 7.69% | -5.03% |
| CS(=O)(=O)c1snnc1C1CCN(Cc2ccncc2)CC1 | -6.59% | 4.05% | 2.28% | -0.45% | -3.75% | -2.09% | 9.83% | 23.2% | 0% | 1.3% | 5.8% |
| CCc1n[nH]c(C2CN(CC(=O)NCCc3ccsc3)CCO2)n1 (stereo unspecified) | -2.71% | 5.48% | -4.4% | 11.2% | 5.09% | 4.09% | 1.42% | 4.97% | 1.07% | 5% | -5.13% |
| Cc1nc(C2CCCN(C(=O)CCCn3ccnc3C)C2)no1 (stereo unspecified) | -3.92% | -5.2% | -5.99% | -4.13% | -3.37% | 3.56% | -3.21% | 22.2% | -0.971% | -2.44% | 5.19% |
| CCc1ncncc1C(=O)N1CCCN(Cc2ccc(C)cc2)CC1 | -6.16% | 2.63% | 1.25% | -3.26% | -6.44% | -0.36% | 0.592% | 6.25% | -2.46% | -13.6% | 6.06% |
| CN(CCn1nc2ccccn2c1=O)CC(=O)NC1CC1 | 0.259% | -2.63% | 7.37% | -0.458% | -2.63% | 15.4% | 10.4% | -11.8% | 2.13% | 0% | -5.38% |
| CC(C)Cc1ccc(S(=O)(=O)Nc2ccc(=O)n(C)c2)cc1 | -3.52% | 25.3% | -59.7% | -2.55% | 3.31% | 0% | 15.5% | 69% | 6.4% | 21.5% | -7.97% |
| CC(=O)c1ccc(N2CCCC(CO)(CCOc3ccccc3)C2)nc1 (stereo unspecified) | -1.73% | 10.4% | 4.96% | 15.7% | 6.39% | -22.1% | 19.5% | 65.7% | 5.38% | 16.1% | -2.3% |
| Cc1noc(C)c1CCC(=O)N1CCCN(Cc2cscn2)CC1 | -1.71% | 13.2% | -5.71% | -4.5% | -3.76% | 6.9% | 21.1% | 23% | 8.33% | 17.1% | -10.5% |
| CCCc1nc(CN2CCCC2Cn2cncn2)cs1 (stereo unspecified) | -3.84% | 12.7% | -5.8% | 9.38% | 3.87% | -24.3% | 5.98% | 4.39% | 10.3% | 24.1% | -3.42% |
| Cc1cnc(C)c(N2CCN(Cc3ccc(-c4cc[nH]n4)o3)CC2)n1 | -0.779% | 10.7% | -20.1% | 21.3% | 5.94% | 7.29% | 22.7% | 32% | 7.1% | 16.1% | -4.34% |
| O=C(CCCNc1ncccn1)N1CCCC(n2cccn2)C1 (stereo unspecified) | -7.67% | -1.27% | 0.0579% | -1.81% | -3.18% | -4.52% | 2.23% | 14.1% | -3.12% | -2.53% | -14.1% |
| CC(=O)c1cccc(NC(=O)CN2CCCCC2C2OCCO2)c1 (stereo unspecified) | -5.29% | 5.41% | 1.19% | -1.14% | -2.54% | 5% | 8.37% | -2.75% | 5.94% | 11% | -4.75% |
| Cc1cnn(CC2CN(CC(=O)Nc3nnc(C)s3)CCO2)c1 (stereo unspecified) | -5.89% | 13.2% | 0.773% | 3.55% | 7.71% | -0.766% | 6.01% | -6.29% | 3.43% | 12.2% | -12.5% |
| Cc1cc(C2CCCN(CCCS(=O)(=O)c3ccccc3)C2)n[nH]1 (stereo unspecified) | -0.801% | 15.2% | -4.79% | -8.5% | -3.87% | 6.46% | 4.34% | 18.4% | 4.43% | 11.4% | -5.44% |

Source: ChEMBL document CHEMBL3988442, “University of Dundee, Small-Polar-MMV Screening Library” (2021)
